Data from PMC5540273 (PLoS ONE, 2017).

Legend:
Settings in all cases: concentration: 1 μM, replicates: in singlicate; n = 1
CHEK2 = test system: CHEK2
CIT = test system: CIT
CLK1 = test system: CLK1
CLK2 = test system: CLK2
CLK3 = test system: CLK3
CLK4 = test system: CLK4
CSF1R-autoinhibited = test system: CSF1R-autoinhibited
CSF1R = test system: CSF1R
CSK = test system: CSK
CSNK1A1L = test system: CSNK1A1L
CSNK1A1 = test system: CSNK1A1
CSNK1D = test system: CSNK1D
CSNK1E = test system: CSNK1E
CSNK1G1 = test system: CSNK1G1
CSNK1G2 = test system: CSNK1G2
CSNK1G3 = test system: CSNK1G3
CSNK2A1 = test system: CSNK2A1
CSNK2A2 = test system: CSNK2A2
CTK = test system: T1, CTK
T1 construct: gene MATK

DAPK1 = test system: DAPK1
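Further: KINOMEscan kinase panel screen.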

Structure (SMILES) | %Inh (CHEK2) [%] | %Inh (CIT) [%] | %Inh (CLK1) [%] | %Inh (CLK2) [%] | %Inh (CLK3) [%] | %Inh (CLK4) [%] | %Inh (CSF1R-autoinhibited) [%] | %Inh (CSF1R) [%] | %Inh (CSK) [%] | %Inh (CSNK1A1L) [%] | %Inh (CSNK1A1) [%] | %Inh (CSNK1D) [%] | %Inh (CSNK1E) [%] | %Inh (CSNK1G1) [%] | %Inh (CSNK1G2) [%] | %Inh (CSNK1G3) [%] | %Inh (CSNK2A1) [%] | %Inh (CSNK2A2) [%] | %Inh (CTK) [%] | %Inh (DAPK1) [%]
COc1cc2nccc(Nc3ccc(NC(=O)c4ccc(C)cc4)c(O)c3)c2cc1OC.Cl [GW440132] | 11 | 11 | 37 | 0 | 87 | 14 | 15 | 18 | 0 | 9 | 0 | 2 | 45 | 0 | 0 | 30 | 0 | 0 | 0 | 0
CS(=O)(=O)c1ccc(-c2nc3n(c2-c2ccncc2)CCC3)cc1 [SKF-105942] | 0 | 4 | 11 | 0 | 0 | 0 | 0 | 0 | 100 | 2 | 0 | 6 | 22 | 4 | 0 | 2 | 0 | 9 | 0 | 0
CS(=O)(=O)c1ccc(-c2c(-c3ncn[nH]3)sc(N3CCOCC3)c2C#N)cc1 | 5 | 4 | 5 | 8 | 0 | 0 | 0 | 27 | 16 | 0 | 48 | 0 | 4 | 1 | 0 | 0 | 0 | 24 | 26 | 5
Cn1ccc2ncnc(Oc3ccc(NC(=O)Nc4ccccc4)cc3)c21 | 14 | 22 | 1 | 0 | 0 | 14 | 10 | 95.1 | 0 | 3 | 4 | 13 | 5 | 0 | 11 | 0 | 14 | 0 | 0 | 11
O=C(Nc1ccc2c(c1)OCO2)NC1CCN(c2ccnc(Nc3ccc(F)cc3)n2)C1 (centres unmarked) [GSK1379724] | 0 | 23 | 10 | 0 | 0 | 6 | 0 | 0 | 1 | 2 | 0 | 21 | 0 | 0 | 0 | 8 | 0 | 0 | 0 | 0
Fc1cccc(COc2nnc(-c3ccc4c(c3)CCO4)o2)c1 | 10 | 0 | 32 | 13 | 0 | 53 | 0 | 11 | 0 | 12 | 0 | 0 | 0 | 10 | 4 | 0 | 42 | 60 | 0 | 24
Cn1ccc2ncnc(Oc3ccc(Nc4nc5ccccc5[nH]4)cc3)c21 | 23 | 8 | 0 | 12 | 0 | 0 | 0 | 17 | 0 | 8 | 0 | 0 | 0 | 0 | 0 | 0 | 0 | 0 | 0 | 0
O=C1NC(=O)C(N2CCc3ccccc32)=C1c1ccccc1Cl [SB-373598] | 0 | 29 | 12 | 45 | 0 | 19 | 0 | 4 | 46 | 15 | 33 | 18 | 18 | 13 | 9 | 14 | 2 | 15 | 0 | 22
NC(=O)c1nnc2ccccc2c1N | 16 | 7 | 51 | 17 | 1 | 1 | 0 | 14 | 0 | 38 | 66 | 49 | 37 | 9 | 0 | 43 | 11 | 24 | 0 | 2
Cl.Oc1ccc(-c2nc(-c3ccccc3)[nH]c2-c2ccncc2)cc1 [SB-428218] | 0 | 0 | 0 | 6 | 0 | 0 | 55 | 10 | 0 | 11 | 0 | 37 | 28 | 18 | 0 | 0 | 0 | 0 | 0 | 3
